Rows were chosen to be rich in hits. Some 0.9% of all compounds tested hit in one or more screens of this group.
CDC25B-CDK2 inh: primary biochemical HTRF screen for blockers of M-phase inducer phosphatase 2 binding to CDK2/cyclin A; z-score (concentration not given with the values); HTRF CDC25B-CDK2/CyclinA binding, anti-His/anti-Flag; hits give high values; 94,000 compounds, 0.72% hits; in the data active = z-score above about 3.2
TAR Tat displ: TAR RNA-Tat peptide displacers, HIV-1, primary screen, biochemical, FRET, FAM/TAMRA-labeled Tat. 100,000 compounds, 0.6% hits. z-score (no concentration beside the values). HIV-1 TAR RNA, Tat peptide displacement FRET; hits give high values; active = z-score of 3 or more in at least 2 runs
* = called active by the depositor; . = no result shown.

SMILES	CDC25B-CDK2 inh	TAR Tat displ
OCCCc1nc2ccccc2n1Cc1cccc(Cl)c1	-2.48	-0.64
COc1cc2ncc(S(=O)(=O)c3ccc(C)cc3)c(N3CCCC3)c2cc1OC	9.58*	-0.63
COc1ccc(C(=O)c2c(N)c(-c3nc(-c4ccccc4)cs3)c3ccccn23)cc1	-0.57	3.62
CCc1cc2c(N3CCC(C(=O)NC4CC4)CC3)ncnc2s1	.	0.68
O=S1OCC(COc2ccccc2)O1 (stereo not drawn)	0.85	.
NC(=O)COc1ccc(NC(=O)c2nc(-n3cnnc3)ccc2Br)cc1	.	3.1
CCCn1c2ccccc2c2cnn(CC(=O)N3CCc4ccccc43)c(=O)c21	.	2.28
COc1cccc(-c2coc3cc4oc(=O)c5c(c4cc23)CCC5)c1	-1.83	.
N#CC1=C2SCN(C3CCCCC3)CN2C(=O)CC1c1ccccc1Cl (stereo not drawn)	2.11	0.56
CN1CCN(c2nnc(-n3cccc3CN3CCN(c4ccc(F)cc4)CC3)s2)CC1	.	2.39
Nc1ccc(N2CCn3c(nc4ccccc43)C2)cc1	13.1*	-1.73
Cc1sc2c(c1C)CSC(C(=O)NCc1ccco1)=C2	.	3.56*
CCN1C(=O)C(O)(CC(=O)c2ccc(F)cc2)c2ccccc21 (stereo not drawn)	-0.32	-0.4
Cc1nn(CC(=O)NCCC2=CCCCC2)c(=O)c2cc3sccc3n12	-2.3	.
CN(C1CCCCC1)S(=O)(=O)c1ccc2[nH]c(=O)cc(C(=O)NCCc3ccccc3)c2c1	1.96	.
COc1ccc(S(=O)(=O)Nc2c(C)nc3nc[nH]n3c2=O)cc1Cl	-0.78	1.24
CCc1ccc(CNc2nc3nc(C)c(C)c(=O)n3[nH]2)cc1	-0.47	2.25
c1ccc(N2CCN(c3nnc(-n4cccc4CN4CCN(c5ccccn5)CC4)s3)CC2)cc1	.	0.58
COc1cc(C2Nc3cccc4cccc(c34)N2)ccc1O	0.77	7.27*
Cc1cc(C)c(S(=O)(=O)NCc2cn3ccsc3n2)c(C)c1	-5.99	.
Cc1ccc(Oc2nc3ccccc3n3c(C)nnc23)cc1C	0.64	.
CC(C)CNc1nc(N)c([N+](=O)[O-])c(N2CC(C)CC(C)C2)n1 (stereo not drawn)	.	0.67
Cc1occc1-c1nnc(SCC(=O)Nc2ccc(Cl)cc2)o1	10.2*	3.78
O=C(Nc1ccc(Br)cc1)c1cnn(-c2ccc(Cl)cc2)c1C1CCNCC1	.	1.78
O=C(O)c1nccnc1C(=O)N1CCCN(c2c(Cl)cncc2Cl)CC1	-1.1	.
SMILES	CDC25B-CDK2 inh	TAR Tat displ
CC1=NN(C)C(=O)/C1=N\OC(=O)c1c(-c2c(Cl)cccc2Cl)noc1C	-1.54	.
Cn1ncc(C(=O)O/N=C(\N)c2ccccc2)c1-n1cccc1	-0.13	.
Cc1nnsc1C(=O)Nc1nccs1	-0.78	0.45
c1ccc(CN2CCn3c(nc4ccccc43)C2)cc1	-1.82	0.68
CC(C)c1ccc(NS(=O)(=O)c2cc3c4c(c2)CC(=O)N4CCC3)cc1	.	2.16
O=C(NCc1nnnn1-c1ccccc1)Nc1ccccc1F	.	-0.05
Cc1ccc(CNC(=O)C2=Cc3sc(C)c(C)c3CS2)cc1	.	0.81
O=C(O)c1ccc(CS(=O)Cc2ccc(Cl)cc2)o1 (stereo not drawn)	.	1.59
O=C(/C=C/c1cccnc1)c1ccc[cH-]1.[Fe+2].c1cc[cH-]c1	14.9*	.
COc1ccc(OC)c(CN2CCN(Cc3ccc4c(c3)OCO4)CC2)c1	-0.45	0.34
O=C(C1CCN(c2nnc(N3CCCCC3=O)s2)CC1)N1CCN(c2ncccn2)CC1	.	1.14
Cc1ccccc1Nc1nc(NCc2ccco2)c2ccccc2n1	5.99*	-0.17
c1ccc(CNc2cc(-c3ccccc3)nc3nncn23)cc1	4.61*	-0.07
O=c1[nH]cnc2onc(-c3cc(F)cc(F)c3)c12	-1.98	1.71
CCc1ccc2oc(C(=O)N(Cc3ccc(C)o3)C3CCS(=O)(=O)C3)c(C)c2c1 (stereo not drawn)	0.71	1.05
Cc1ccccc1CSc1nc2c(c(=O)[nH]1)C(c1ccc(O)c(O)c1)CC(=O)N2 (stereo not drawn)	2.85	25.2*
CC(C)(O)C#Cc1ccc(/C=N/OC(=O)Nc2cccc(Cl)c2)cc1	-1.21	.
COC(=O)c1cc(=O)c(O)c2c(O)c(O)ccc2c1	.	25.1*
Cc1nonc1NC(=O)Nc1ccncc1	9.17*	-0.99
CCc1nnc(NC(=O)CSc2ccc3nnc(-c4ccc(C)cc4)n3n2)s1	-1.02	.
O=C1CCCc2cc(S(=O)(=O)N3CCC(C(=O)N4CCc5ccccc54)CC3)ccc2N1	.	-0.76
O=c1cc(COc2ccc(Cl)cc2)nc2sc(-c3ccco3)nn12	-0.91	35.7*
CCOC(=O)c1sc2nc(C)nc(Oc3ccc(OCC)cc3)c2c1C	.	-0.13
CCN(c1ccccc1)S(=O)(=O)c1ccc(-c2cc(C)[nH]n2)s1	.	-0.37
CCS(=O)(=O)N1CCCc2ccc(NS(=O)(=O)c3cc(OC)ccc3OC)cc21	.	-0.11
SMILES	CDC25B-CDK2 inh	TAR Tat displ
Cc1c(C(=O)O)sc2ncnc(NC3CCCCC3)c12	.	5.98*
CCSc1nc2n(n1)C(c1ccc(C)cc1)C1=C(CCCC1=O)N2 (stereo not drawn)	-2.12	1.62
OC(CN1CCN(C2CCCCC2)CC1)c1ccc2[nH]ccc2c1 (stereo not drawn)	-1.36	-1.43
CCOCCNc1ncnc2onc(-c3ccc(Cl)cc3)c12	-1.8	-0.47
O=C(Nc1cccc2nsnc12)c1nc(-n2cnnc2)ccc1Br	.	2.48
O=C(Cn1ncc2c1-c1ccccc1OC2)N1CCCC1	-1.09	.
O=C(CSc1ccsc1[N+](=O)[O-])Nc1c(F)cc(F)cc1Br	1.52	2.91
CCc1nnc(NC(=O)c2cc(=O)n3c(nc4ccccc43)s2)s1	.	3.75*
COC(=O)c1c(OC)cc2c(c1C)Oc1c(Cl)c(OC(C)=O)c(Cl)c(C)c1C(=O)O2	.	-0.25
CCOc1ccc(-c2n[nH]c3c2cnc2cc4c(cc23)OCCO4)cc1	15.2*	16.9*
O=C(O)c1cc(Cl)c[nH]c1=O	-0.15	.
CCCS(=O)(=O)N1CCCc2ccc(NS(=O)(=O)Cc3ccccc3)cc21	.	1.01
CCc1nn2c(=O)cc(COc3ccc(C)c(C)c3)nc2s1	-1.48	0.78
OCCCNC(=S)Nc1ccc2nc(-c3ccccc3)c(-c3ccccc3)nc2c1	5.86*	.
CCc1cccc(CC)c1NS(=O)(=O)c1cc(Br)cnc1N	-1.79	0.75
CC(CNC(=O)CCc1nnc2ccc(NCc3ccc4c(c3)OCO4)nn12)c1ccccc1 (stereo not drawn)	.	1.39
CCC12CN3CC(CC)(CN(C1)C3c1cccc(OC)c1O)C2O (stereo not drawn)	0.01	0.4
c1ccc(-c2nc3cccnc3n2C2CCNCC2)cc1	.	-0.2
O=c1cc(CSc2nc3ccccc3[nH]2)nc2sc(-c3cccs3)nn12	0.61	0.82
Cc1ncc(COP(=O)(O)O)c(C=Nc2ccc3ccccc3c2)c1O	13.9*	.
COc1ccc2ccccc2c1C1CC(=O)N2CN(C3CCCCC3)CSC2=C1C#N (stereo not drawn)	6.11*	-1.61
CC(=O)Oc1cc(OC(C)=O)c2c(c1)O[C@H](c1ccc(OC(C)=O)c(OC(C)=O)c1)[C@@H](OC(C)=O)C2	.	0.8
CC(=O)N1N=C(c2cccc3ccccc23)OC1c1cc(C)nc2ccccc12 (stereo not drawn)	.	0.06
Cc1cccc(N2CSC3=C(C#N)C(c4ccc(F)cc4)CC(=O)N3C2)c1 (stereo not drawn)	4.1*	-1.23
O=C(c1cccs1)C(O)c1cccs1 (stereo not drawn)	13.1*	-0.77
CCOc1cc(C2CC(=O)N3CN(c4ccc(Br)cc4)CSC3=C2C#N)ccc1O (stereo not drawn)	2.96	26.8*
CCCC(=O)OCc1cnc(C)c2oc(=O)c(-c3nc(-c4ccc(OC)cc4)no3)cc12	-2.12	-1.87

Screening results: PubChem BioAssay, Center for Chemical Genomics, University of Michigan
